Reference: PubChem BioAssay (Tox21)
Records with an inconclusive call do not appear. Entries that show only a call come without a potency. Calls of active or inactive are those of the source. Unless noted, calls follow the shape of the dose curve; as a rule, active = well fitted curve in the direction sought with a large enough effect in the repeat runs; inconclusive = weak or mixed curves; inactive = no such curve, though single readings can be large; an effect the other way counts as inactive or inconclusive.

Experiments:
[1] = qHTS assay to identify small molecule antagonists of the estrogen receptor beta (ER-beta) signaling pathway - cell viability counter screen (AID 1259382); also: series mostly up to about 92 µM; nearly all actives have a fitted effect of over 55% in size
In short: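 Cytotoxicity was measured in the same wells by CellTiter-Glo luminescence after 30 min at room temperature. Cells were ER-beta-bla HEK293T in charcoal-stripped serum, given compound together with 1 nM E2 and incubated 16 h at 37C.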

[2] = qHTS assay to identify small molecule agonists or antagonists of the thyroid stimulating hormone receptor (TSHR) signaling pathway - wild type cell line counter screen (AID 1259384; calls by dose curve)
In short: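 Wild-type HEK293 cells were plated 18 h at 37 C/5% CO2, pin-dosed with compound plus Ro20-1724 medium, held 30 min at room temperature, then given cAMP-d2 and anti-cAMP-cryptate; fluorescence was read after 1 h. Fifteen concentrations, triplicate.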

[3] = qHTS assay to identify small molecule agonists of the estrogen receptor alpha (ER-alpha) signaling pathway in the presence of an antagonist - cell viability counter screen (AID 1259386); also: nearly all actives have a fitted effect of over 30% in size; also: potency is read from the fitted curve at half-maximal effect
In short: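 Compounds tested at 15 concentrations for 22 h at 37C alongside 10.0nM (final) ICI-182,780 antagonist, in VM7Luc4E2 cells grown in phenol red-free, charcoal-stripped medium. Viability read by CellTiter-Fluor fluorescence after 1 h reagent incubation.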

[4] = molecular target: Progesterone receptor (Homo sapiens) (UniProt P06401); assay: qHTS assay to identify small molecule agonists of the progesterone receptor (PR) signaling pathway (AID 1346784; calls by dose curve; also: nearly all actives have a fitted effect of over 30% in size)
Sequence of Progesterone receptor (Homo sapiens) (P06401 whole entry, looked up): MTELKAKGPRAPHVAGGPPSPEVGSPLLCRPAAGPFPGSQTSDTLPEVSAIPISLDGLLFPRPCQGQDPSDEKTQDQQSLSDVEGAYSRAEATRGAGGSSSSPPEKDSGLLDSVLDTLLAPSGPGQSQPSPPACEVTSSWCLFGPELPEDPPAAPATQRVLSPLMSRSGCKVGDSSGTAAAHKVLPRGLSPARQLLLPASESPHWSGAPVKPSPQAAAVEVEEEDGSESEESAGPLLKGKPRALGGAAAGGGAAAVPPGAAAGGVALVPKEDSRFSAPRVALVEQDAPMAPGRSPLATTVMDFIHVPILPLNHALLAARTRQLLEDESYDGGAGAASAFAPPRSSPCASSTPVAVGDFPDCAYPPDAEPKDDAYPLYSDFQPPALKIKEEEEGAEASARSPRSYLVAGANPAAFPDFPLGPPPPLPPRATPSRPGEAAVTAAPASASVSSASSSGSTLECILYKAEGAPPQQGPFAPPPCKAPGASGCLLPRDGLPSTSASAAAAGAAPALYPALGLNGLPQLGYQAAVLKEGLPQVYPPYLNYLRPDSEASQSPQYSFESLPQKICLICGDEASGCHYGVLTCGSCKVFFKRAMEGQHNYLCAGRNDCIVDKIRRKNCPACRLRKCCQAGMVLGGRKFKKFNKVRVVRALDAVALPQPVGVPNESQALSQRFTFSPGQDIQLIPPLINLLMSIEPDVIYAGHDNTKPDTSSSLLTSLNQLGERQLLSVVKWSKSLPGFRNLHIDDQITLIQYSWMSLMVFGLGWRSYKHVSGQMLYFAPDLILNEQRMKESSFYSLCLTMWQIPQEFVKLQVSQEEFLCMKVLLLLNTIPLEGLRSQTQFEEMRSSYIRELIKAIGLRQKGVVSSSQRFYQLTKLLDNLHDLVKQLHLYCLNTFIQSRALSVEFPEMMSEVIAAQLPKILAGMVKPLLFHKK
In short: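 Using charcoal-stripped serum (2%) to limit endogenous steroids, PR-UAS-bla HEK 293T cells received compounds for 16 hr at 37C after 6 hr plating; beta-lactamase FRET fluorescence was recorded following 2 hr substrate loading at room temperature.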

[5] = molecular target: Progesterone receptor (Homo sapiens) (UniProt P06401); assay: qHTS assay to identify small molecule antagonists of the progesterone receptor (PR) signaling pathway (AID 1346795; active = well fitted inhibition curve with a large enough effect in the signal ratio in the repeat runs, not every such curve was filed as active; the % refers to the signal ratio; also: potency is read from the fitted curve at half-maximal effect)
In short: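 Inhibition of R5020-induced (1 nM final) beta-lactamase reporter signal in PR-UAS-bla HEK293T cells was scored by FRET fluorescence after overnight (16 hr) compound treatment.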

[6] = qHTS assay to identify small molecule antagonists of the progesterone receptor (PR) signaling pathway - cell viability counter screen (AID 1346798); also: series mostly up to about 92 µM; nearly all actives have a fitted effect of over 50% in size
In short: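 ATP content as viability readout: CellTiter-Glo luminescence, 30 min room temperature, in PR-UAS-bla HEK293T cells after 16 hr compound/R5020 treatment at 37C and 5% CO2.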

[7] = qHTS assay to identify small molecule agonists of the TGF-beta/Smad signaling pathway - cell viability counter screen (AID 1346829); also: top concentration of the series differs between compounds; nearly all actives have a fitted effect of over 45% in size
In short: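 CellTiter-Glo luminescence readout; SBE-bla HEK 293T cells, overnight plating, compound 5 hr at 37 C/5% CO2, then bla substrate 2 hr RT, then CellTiter-Glo 30 min RT.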

[8] = qHTS assay to identify small molecule agonists of the TGF-beta/Smad signaling pathway (AID 1346859; active = well fitted activation curve with a large enough effect in the signal ratio in the repeat runs, not every such curve was filed as active; the % refers to the signal ratio; also: series mostly up to about 77 µM)
In short: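 Stable Smad binding element-beta-lactamase HEK 293T cells; 5 hr compound exposure at 37 C under 5% CO2; 2 hr room-temperature substrate step; fluorescence excited at 405 nm, collected at 460 nm and 530 nm.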

[9] = molecular target: Thyrotropin-releasing hormone receptor (Homo sapiens) (UniProt P34981); assay: qHTS assay to identify small molecule antagonists of the thyrotropin-releasing hormone receptor (TRHR) signaling pathway (AID 1346877; active = well fitted inhibition curve with a large enough effect in the repeat runs, not every such curve was filed as active; also: series mostly up to about 51 µM)
Sequence of Thyrotropin-releasing hormone receptor (Homo sapiens) (P34981 whole entry, looked up): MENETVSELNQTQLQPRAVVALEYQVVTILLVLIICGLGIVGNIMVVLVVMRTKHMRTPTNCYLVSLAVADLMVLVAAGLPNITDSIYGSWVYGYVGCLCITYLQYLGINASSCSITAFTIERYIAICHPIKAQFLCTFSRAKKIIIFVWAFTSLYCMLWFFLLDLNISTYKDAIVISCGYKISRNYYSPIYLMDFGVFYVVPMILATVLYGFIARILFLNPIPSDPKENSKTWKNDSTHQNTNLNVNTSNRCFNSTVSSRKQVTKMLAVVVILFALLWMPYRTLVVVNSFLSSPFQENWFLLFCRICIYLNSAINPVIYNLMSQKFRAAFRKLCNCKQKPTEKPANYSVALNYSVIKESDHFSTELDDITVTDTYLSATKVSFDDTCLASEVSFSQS
In short: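 Antagonist mode: after a 5 min room-temperature compound exposure, cells were stimulated with 1 nM (final) TRH. Dye-loaded TRHR-HEK293 cells were used, and calcium-dependent fluorescence was followed for 3 min, with 15-point titrations run in triplicate.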

[10] = molecular target: Thyrotropin-releasing hormone receptor (Homo sapiens) (UniProt P34981); assay: qHTS assay to identify small molecule agonists of the thyrotropin-releasing hormone receptor (TRHR) signaling pathway (AID 1346891; calls by dose curve;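 also: HEK293 cells expressing TRHR with calcium dye readout; series mostly up to about 58 µM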)
In short: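 In 1536-format, 1500 TRHR-Hek293 cells per well grew 18 h, took up calcium dye for 2 h at 37 °C, received compound, and were read kinetically; 15-point titrations, triplicates.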

[11] = molecular target: Estrogen receptor beta (Homo sapiens) (UniProt Q92731); assay: qHTS assay to identify small molecule agonists of the estrogen receptor beta (ER-beta) signaling pathway (AID 1259377; active = well fitted activation curve with a large enough effect in the signal ratio in the repeat runs, not every such curve was filed as active; the % refers to the signal ratio)
Sequence of Estrogen receptor beta (Homo sapiens) (Q92731 whole entry, looked up): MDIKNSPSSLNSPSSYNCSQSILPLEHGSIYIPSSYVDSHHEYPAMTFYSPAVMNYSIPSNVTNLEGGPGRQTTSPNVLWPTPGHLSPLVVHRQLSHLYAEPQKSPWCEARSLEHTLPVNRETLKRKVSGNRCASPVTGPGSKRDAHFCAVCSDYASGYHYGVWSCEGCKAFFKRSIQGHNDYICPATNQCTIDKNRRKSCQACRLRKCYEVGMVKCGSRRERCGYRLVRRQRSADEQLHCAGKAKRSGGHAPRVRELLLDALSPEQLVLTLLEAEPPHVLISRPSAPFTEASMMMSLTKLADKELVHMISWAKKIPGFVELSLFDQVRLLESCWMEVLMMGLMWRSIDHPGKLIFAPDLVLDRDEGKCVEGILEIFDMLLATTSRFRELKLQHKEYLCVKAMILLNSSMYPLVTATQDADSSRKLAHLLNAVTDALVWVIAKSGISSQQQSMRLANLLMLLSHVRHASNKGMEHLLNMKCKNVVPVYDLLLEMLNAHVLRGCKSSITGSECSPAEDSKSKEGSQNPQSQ
In short: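 In HEK293T cells bearing a UAS-beta-lactamase reporter under ER-beta control, DMSO-delivered compounds were incubated for 16 hr at 37C. Activity was detected as fluorescence 2 hours after LiveBLAzer B/G FRET substrate addition.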

[12] = qHTS assay to identify small molecule agonists of the androgen receptor (AR) signaling pathway in the presence of an antagonist - cell viability counter screen (AID 1259379);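 also: MDA-kb2 human breast cancer cells carrying an MMTV luciferase reporter; series mostly up to about 92 µM; nearly all actives have a fitted effect of over 25% in size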
In short: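 Cytotoxicity counter-screen run in the same wells as the nilutamide-challenged (3.0 µM final) AR agonist assay in MDA-kb2 cells. Compounds tested at 15 concentrations for 16 h, 37 °C without CO2; CellTiter-Fluor fluorescence read.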

[13] = qHTS assay to identify small molecule agonists of the estrogen receptor beta (ER-beta) signaling pathway - cell viability counter screen (AID 1259380); also: nearly all actives have a fitted effect of over 30% in size
In short: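 Cell viability counter screen: CellTiter-Glo luminescence (30 min, room temperature) measured in the same wells as the beta-lactamase readout, after 16 hr compound exposure at 37C of ER-beta-bla HEK293T cells in 2% charcoal-stripped FBS medium.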

[14] = molecular target: Thyrotropin receptor (Homo sapiens) (UniProt P16473); assay: qHTS assay to identify small molecule antagonists of the thyroid stimulating hormone receptor (TSHR) signaling pathway (AID 1259385; calls by dose curve; also: nearly all actives have a fitted effect of over 20% in size)
Sequence of Thyrotropin receptor (Homo sapiens) (P16473 whole entry, looked up): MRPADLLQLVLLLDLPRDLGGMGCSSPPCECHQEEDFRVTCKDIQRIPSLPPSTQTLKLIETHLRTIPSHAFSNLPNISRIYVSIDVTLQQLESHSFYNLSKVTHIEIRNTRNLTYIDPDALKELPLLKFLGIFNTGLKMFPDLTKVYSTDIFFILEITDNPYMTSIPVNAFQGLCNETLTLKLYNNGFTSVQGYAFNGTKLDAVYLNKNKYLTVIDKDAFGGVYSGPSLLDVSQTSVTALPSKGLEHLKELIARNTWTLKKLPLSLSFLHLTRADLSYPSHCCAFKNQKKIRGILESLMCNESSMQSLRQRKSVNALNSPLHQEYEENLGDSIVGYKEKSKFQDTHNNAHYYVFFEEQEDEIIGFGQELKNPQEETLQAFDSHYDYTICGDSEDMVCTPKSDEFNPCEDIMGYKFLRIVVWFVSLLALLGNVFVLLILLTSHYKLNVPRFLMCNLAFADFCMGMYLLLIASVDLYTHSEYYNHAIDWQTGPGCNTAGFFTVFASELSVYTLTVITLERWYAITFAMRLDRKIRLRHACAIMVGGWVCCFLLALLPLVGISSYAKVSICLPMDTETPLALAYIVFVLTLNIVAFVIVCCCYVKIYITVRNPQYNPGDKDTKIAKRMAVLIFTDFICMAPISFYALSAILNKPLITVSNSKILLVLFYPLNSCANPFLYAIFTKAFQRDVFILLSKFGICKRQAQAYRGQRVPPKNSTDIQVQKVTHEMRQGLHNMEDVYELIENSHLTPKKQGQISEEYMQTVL
In short: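 TSHR-HEK293 cells were plated and held 18 h at 37C/5% CO2, then given compound plus Ro20-1724 and stimulated with TSH at 1.5 ng/mL final. After 30 min at room temperature, cAMP was detected with cAMP-d2/anti-cAMP-cryptate (1 h) by fluorescence.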

[15] = qHTS assay to identify small molecule agonists of the progesterone receptor (PR) signaling pathway - cell viability counter screen (AID 1346799; calls by dose curve; also: nearly all actives have a fitted effect of over 45% in size)
In short: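 Cytotoxicity in PR-bla HEK293T cells: 16 h compound, 37C; CellTiter-Glo added post-FRET read; luminescence after 30 min RT.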

[16] = qHTS assay to identify small molecule antagonists of the TGF-beta/Smad signaling pathway - cell viability counter screen (AID 1346824); also: nearly all actives have a fitted effect of over 50% in size
In short: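 SBE-bla HEK 293T cells were plated overnight at 37 C, then given compounds in DMSO plus TGF-beta1 (added as 0.25 ng/mL solution) for 5 hr. After the bla read, CellTiter-Glo was added to the same wells and luminescence read after 30 min at room temperature.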

[17] = molecular target: Estrogen receptor beta (Homo sapiens) (UniProt Q92731); assay: qHTS assay to identify small molecule antagonists of the estrogen receptor beta (ER-beta) signaling pathway (AID 1259378; active = well fitted inhibition curve with a large enough effect in the signal ratio in the repeat runs, not every such curve was filed as active; the % refers to the signal ratio)
In short: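 ER-beta-UAS-bla HEK293T (GripTite) cells in 2% charcoal-stripped FBS medium were preincubated 6 hr at 37C, dosed with compound, then stimulated with 1 nM E2 (final) for 16 hr; beta-lactamase reporter read by B/G FRET fluorescence after 2 hr substrate loading.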

[18] = molecular target: Estrogen receptor (Homo sapiens) (UniProt P03372); assay: qHTS assay to identify small molecule agonists of the estrogen receptor alpha (ER-alpha) signaling pathway in the presence of an antagonist (AID 1259383; calls by dose curve; also: top concentration of the series differs between compounds; nearly all actives have a fitted effect of over 15% in size)
Sequence of Estrogen receptor (Homo sapiens) (P03372 whole entry, looked up): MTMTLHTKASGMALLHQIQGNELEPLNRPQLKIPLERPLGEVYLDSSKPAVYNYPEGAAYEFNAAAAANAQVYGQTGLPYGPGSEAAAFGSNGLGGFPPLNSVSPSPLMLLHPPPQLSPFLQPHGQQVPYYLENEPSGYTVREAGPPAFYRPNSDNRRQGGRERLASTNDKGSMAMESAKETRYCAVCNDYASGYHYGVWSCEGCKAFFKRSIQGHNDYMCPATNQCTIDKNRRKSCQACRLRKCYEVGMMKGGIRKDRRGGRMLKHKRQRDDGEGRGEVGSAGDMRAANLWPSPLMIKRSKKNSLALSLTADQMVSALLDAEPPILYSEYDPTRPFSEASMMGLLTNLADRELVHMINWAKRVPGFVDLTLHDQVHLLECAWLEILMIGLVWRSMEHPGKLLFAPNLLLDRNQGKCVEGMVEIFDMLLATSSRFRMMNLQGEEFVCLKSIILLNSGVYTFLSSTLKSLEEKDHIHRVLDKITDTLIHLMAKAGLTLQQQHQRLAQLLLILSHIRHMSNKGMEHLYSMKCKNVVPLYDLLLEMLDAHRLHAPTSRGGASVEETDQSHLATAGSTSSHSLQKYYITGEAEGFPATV
In short: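 Agonist-mode confirmation run in the presence of 10.0nM (final) ICI-182,780 antagonist. The reporter was ERE-driven luciferase in VM7Luc4E2 cells, grown in charcoal-stripped serum. Cells were exposed to 15-concentration compound series for 22hr, then ONE-Glo luminescence was read.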

SMILES	Potency [1]	Potency [2]	Potency [3]	Potency [4]	Potency [5]	Potency [6]	Potency [7]	outcome [8]	Potency [9]	Potency [10]	Potency [11]	Potency [12]	Potency [13]	Potency [14]	Potency [15]	Potency [16]	Potency [17]	Potency [18]
CO/N=C(\C(=O)OC)c1ccccc1CO/N=C(\C)c1cccc(C(F)(F)F)c1	inactive	inactive	30.6 µM (active)	inactive	6.86 µM (active)	inactive	inactive	inactive	inactive	inactive	–	–	–	–	–	–	–	–
CCc1cccc(C)c1N(C(=O)CCl)[C@@H](C)COC	inactive	inactive	inactive	inactive	–	inactive	inactive	inactive	inactive	–	inactive	inactive	inactive	inactive	inactive	inactive	–	–
Cc1cc2c3c(c1)C(c1ccccc1)=N[C@@H](NC(=O)c1ccncc1)C(=O)N3CC2	inactive	inactive	inactive	inactive	inactive	inactive	–	inactive	–	inactive	inactive	inactive	inactive	inactive	inactive	inactive	inactive	–
O.O.O.O=C([O-])[C@H]([O-])[C@@H]([O-])C(=O)[O-].O=C([O-])[C@H]([O-])[C@@H]([O-])C(=O)[O-].[K+].[K+].[Sb+3].[Sb+3]	inactive	–	54.8 µM (active)	inactive	–	–	inactive	inactive	inactive	inactive	–	–	inactive	–	–	inactive	–	inactive
CCCCCON=O	inactive	inactive	–	inactive	inactive	inactive	inactive	inactive	–	–	inactive	inactive	inactive	–	inactive	inactive	inactive	–
